Screens: PubChem BioAssay, National Center for Advancing Translational Sciences (NCATS)
MCF10A rerep: A quantitative high throughput screen for small molecules that induce DNA re-replication in MCF 10a normal breast cells; Potency, µM (series often up to 46.1 µM), without a hit: top-dose activity, positive = re-replication, actives largely listed as activators; 350,000 compounds, 2.9% hits; MCF 10A DNA re-replication, Hoechst nuclear intensity, 48 h; AID 624296, 2012; also: % of control where 0% means no effect; nearly all actives have a fitted effect of over 50% in size
HT1080-NT tox: qHTS for induction of synthetic lethality in tumor cells producing 2HG: qHTS for the HT-1080-NT fibrosarcoma cell line | HT-1080-NT fibrosarcoma viability, CellTiter-Glo ATP luminescence, 48 h | Potency, µM (top dose mostly 46.1 µM), for inactives: at the highest dose activity, negative = less viability, usual class: cytotoxic | 360,000 compounds, 1.6% hits | AID 686970, 2013;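 also: NT is the 2HG producing partner of a matched IDH1 knockdown line; 0% = DMSO-treated cells and -100% = media-only wells without cells; nearly all actives have a fitted effect of over 55% in size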
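Compounds were tested in concentration-response format on HT-1080-NT cells for 48 hours at 37 degrees C. Cell viability came from CellTiter-Glo luminescence; curves were classified by r2, response magnitude and activity.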
KB-V1 cytotox: qHTS assay for MDR1-selective chemotherapeutics: Primary screen using the drug-selected MDR subline cells KB-V1. KB-V1 MDR cells viability, CellTiter-Glo, 72 h. Potency, µM (highest dose often 46.1 µM), actives largely listed as cytotoxic. AID 1347076, 2019. 400,000 compounds, 3.4% hits; also: % is scaled to controls: 0 for no effect and ±100 for the full control effect; nearly all actives have a fitted effect of over 60% in size
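Potencies derive from concentration-effect curves fitted to normalized luminescence (CellTiter-Glo) of KB-V1 cells treated for 72 h at 37 degrees C in phenol-red-free DMEM containing 10% FBS.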
HT1080 IDH1KD tx: qHTS for induction of synthetic lethality in tumor cells producing 2HG: qHTS for the HT-1080-IDH1KD cell line; HT-1080 IDH1 knockdown viability, ATP luminescence, 48 h; Potency, µM (series often up to 46.1 µM), inactives show at the highest dose activity, negative = toxicity, usual class: cytotoxic; AID 686971, 2013; 360,000 compounds, 2% hits;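 also: 0% = DMSO wells and -100% = cell-free medium wells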
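Assay cells: HT-1080 with IDH1 knockdown, 750 per well, RPMI/5% FBS. Exposure: 48 h at 37 °C following 2 h pre-incubation. Read: CellTiter-Glo luminescence; fitted concentration-response, curve class assigned.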
KB-3-1 cytotox: qHTS assay for MDR1-selective chemotherapeutics: Primary screen using the parental adenocarcinoma cell KB-3-1. KB-3-1 viability, CellTiter-Glo ATP luminescence, 72 h. Potency, µM (top dose mostly 46.1 µM), hits mostly cytotoxic. 400,000 compounds, 1.4% hits; also: % is scaled to controls: 0 for no effect and ±100 for the full control effect; nearly all actives have a fitted effect of over 60% in size
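Cytotoxicity measured as CellTiter-Glo luminescence after 72 h at 37 C. Compound titrations were pinned onto drug-naive KB-3-1 parental adenocarcinoma cells grown in DMEM with 10% FBS, and normalized data fitted to concentration-response curves.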
SW480 rereplic: A quantitative high throughput screen for small molecules that induce DNA re-replication in SW480 colon adenocarcinoma cells. SW480 DNA re-replication, Hoechst DNA content imaging, 48 h. Potency, µM (top dose mostly 46.1 µM), for the others: at the top dose re-replication activation, most hits filed as activators. 340,000 compounds, 1.8% hits. AID 624297, 2012; also: % of control where 0% means no effect; nearly all actives have a fitted effect of over 55% in size
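Image-based read-out: total Hoechst fluorescence of nuclei (405 nm excitation, 500-530 nm emission), with hits raising the fraction of high-intensity nuclei. SW480 colon cells incubated 48 hr with compounds at 37 C.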
The depositor's hits bear a star; i = inactive; ? = inconclusive; . = not tested or not shown; [ ] = another dose, or the depositor's remark. Rows were chosen to be rich in hits. Some 8% of all compounds tested hit in one or more screens of this group. Calls follow the shape of the dose curve; as a rule, active = well fitted curve in the direction sought with a large enough effect; inconclusive = small, poorly fitted or top-dose-only effect, or another doubt; inactive = no such curve, though single readings can be large; an effect the other way counts as inactive or inconclusive. Potency is read from the fitted curve at half-maximal effect.

SMILES | MCF10A rerep | HT1080-NT tox | KB-V1 cytotox | HT1080 IDH1KD tx | KB-3-1 cytotox | SW480 rereplic
CC1(C)CC(=O)C2=C(C1)N(c1ccccc1)C(N)=C(C#N)C2c1ccccc1 (stereo unspecified) | 7% | 5% | i | 2% | i | -2%
c1ccc(-c2nnnc3ccccc23)cc1 | -1% | 10% | i | 10% | i | -10%
COc1ccc(N2CCN(C(=O)CCNS(=O)(=O)c3ccccc3)CC2)cc1 | 26µM* | 9% | i | -18% | i | 27%
CC(C)c1ccc(C(=O)Nc2ccc(N3CCOCC3)cc2)cc1 | 23µM* | ? | i | ? | ? | ?
O=C(Nc1sc2c(c1CN1CCOCC1)CCC2)c1ccc(F)cc1 | 3% | 8% | 2.1µM* | 8% | i | -5%
Cc1cc(=O)n(C)c(=O)n1CCCCCOc1cccc([N+](=O)[O-])c1 | 5% | 1% | 8.2µM* | 6% | i | -7%
N#Cc1ccsc1NC(=O)CSc1ncnc2ccccc12 | ? | -24% | i | -23% | ? | 7%
O=c1oc2ccccc2cc1-c1nc2ccccc2o1 | 3% | 0% | i | -26% | i | 3%
O=C(OCc1cccc([N+](=O)[O-])c1)c1cccnc1Cl | -7% | 10% | i | 29% | i | -7%
OC1(c2ccc(Cl)c(Cl)c2)C[n+]2ccccc2N1Cc1ccccc1 (stereo unspecified) | 16% | 18µM* | i | 21µM* | ? | ?
Cc1ccc(-c2nc3n(n2)C(=O)CC(c2ccc(Cl)cc2)S3)cc1 (stereo unspecified) | . | . | ? | . | i | .
COc1ccc(-c2cc3nc[nH]c(=O)c3s2)cc1 | 19% | -15% | i | 1% | i | -9%
CC1=Nc2cc(C(=O)NCCc3ccccc3)ccc2Sc2c(C)ccc(C)c21 | . | . | 0.41µM* | . | 0.65µM* | .
Cn1c(=N)n(CC(O)c2ccco2)c2ccccc21 (stereo unspecified) | -4% | 7% | i | 14% | i | 2%[9.22 µM]
COc1cc(/C=N/OCC(=O)Nc2cc(C)cc(C)c2)ccc1OCc1ccc(Cl)cc1 | 20% | 9% | 21µM* | -4% | ? | .
Clc1cccc(C(c2ccc3nc[nH]c3c2)n2ccnc2)c1 (stereo unspecified) | 11% | . | . | . | . | -2%
COc1ccc(OC)c(NC(=O)c2cc(S(=O)(=O)NCCc3ccc(Cl)cc3)ccc2F)c1 | . | . | i | . | i | .
COc1cc(/C=N/NC(N)=S)ccc1OCc1ccc(C)cc1 | ? | ? | i | ? | i | ?
Cc1onc(-c2ccccc2Cl)c1C(=O)N1CCN(c2ccccc2)CC1 | -18% | -3% | 21µM* | -13% | i | 19%
CCOC(=O)CNC(=O)c1ccc2[nH]c3ccccc3c2c1 | -7% | 7% | i | -16% | i | 12%
O=[N+]([O-])c1ccc2[nH]c(=S)[nH]c2c1 | -2% | 0% | i | -10% | i | 6%
CCc1ccc(-c2cc(C(F)(F)F)n3nc(C(=O)Nc4c(C)nn(Cc5ccccc5C)c4C)cc3n2)s1 | ? | 1% | i | -1% | i | 2.6µM*
CNc1ccc2ncc(-c3ccc(OC)c(OC)c3)n2n1 | . | 18µM* | i | ? | i | .
CCOC(=O)C1CCCN(c2nnnn2-c2ccccc2)C1 (stereo unspecified) | 23% | 6% | i | 10% | i | -7%
COc1ccc(-n2nnnc2SC(C)C(=O)NC2CCCC2)cc1 (stereo unspecified) | -5% | 2% | i | -1% | i | -5%
SMILES | MCF10A rerep | HT1080-NT tox | KB-V1 cytotox | HT1080 IDH1KD tx | KB-3-1 cytotox | SW480 rereplic
COc1ccc(OC)c2[nH]c(=O)c(CCNC(=O)c3ccc(S(=O)(=O)N4CCCCC4)cc3)cc12 | 4% | 5% | 8.2µM* | 3% | i | -2%
CCCCCCSc1cccc(-c2nc3ccccn3c2NCc2ccccc2)c1 | 21µM* | -2% | ? | -16% | ? | ?
Cc1ccc(C(NC(=O)C2CCN(Cc3ccc(Oc4ccccc4)cc3)CC2)c2ccccn2)cc1 (stereo unspecified) | . | 15µM* | i | 21µM* | i | .
C=CCN(C(=O)COc1ccccc1)c1nnc(-c2ccncc2)s1 | 2% | 5% | i | 6% | i | -2%
CN1C(=O)CSc2ccc(NC(=O)N3CCc4ccccc43)cc21 | ? | -28% | 16µM* | -7% | i | 1%
COC(=O)c1ccc(Cl)cc1NC(=O)Nc1nnc(N2CCCC2)s1 | . | . | i | . | i | .
O=C1NC(c2ccc(Br)cc2)Nc2sc3c(c21)CCC3 (stereo unspecified) | 1% | 5% | i | 26% | i | -9%
Cc1nn2c(N3CCN(CCO)CC3)c3c(nc2c1-c1ccccc1)CCCC3 | 12% | 18µM* | i | ? | i | ?
O=C(C1CCCN(c2ncnc3c2nc2n3CCCCC2)C1)N1CCN(c2ccc(Cl)cc2)CC1 (stereo unspecified) | 15% | ? | i | ? | 16µM* | ?
CCc1ccc(C(O)(CNCc2ccccc2)c2ccccc2)cc1 (stereo unspecified) | ? | -12% | i | -1% | i | ?
CCC1Oc2ccc(C)cc2N(CC(=O)N(Cc2ccc(C)o2)C2CC(C)(C)NC(C)(C)C2)C1=O (stereo unspecified) | 1% | 16µM* | ? | ? | ? | ?
Cc1ccc2nc(-c3ccccc3)c(Cc3cccc(Cl)c3)n2c1 | . | ? | i | ? | i | .
c1cncc(CSc2nnc3ccc(-c4ccncc4)nn23)c1 | 0% | 1% | i | -2% | i | 11%
CSc1nnc(-c2sc3cc(C(F)(F)F)cnc3c2-c2ccccc2)n1C | 4.6µM* | ? | 3.7µM* | -27%[9.24 µM] | 6.5µM* | 14%
CC(Oc1ccc(Cl)cc1Cl)C(=O)Nc1ccc(O)cc1 (stereo unspecified) | 4% | -19% | i | 0% | i | -2%
CC(C)C(NC(=O)CSc1ccc(Cl)cc1)C(C)C | 26µM* | 7% | ? | 0% | i | -1%
COc1ccc(Nc2cc(C)nc3ccc(OC)cc23)cc1 | 23% | ? | ? | ? | i | 17%
